According to the supplement of paper PMC6555819:

How the values were obtained:
Assay in all cases: PBM binding z-score (relative to random genomic background probes); higher = stronger binding; sequences stand for … in GC…GCGATTGACAGCGTAGAATGAAGG
[1] = tested on: FXR:RXRa (NR concentration 270 nM, RXRa partner concentration 90 nM)
Procedure, shortened: (§1)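 Regression normalization was applied to scanned fluorescence from custom Agilent 4×180K protein-binding microarrays. Before scanning, arrays were incubated 1 h with ligand-free nuclear receptor dimers, and binding was detected with antibodies against each partner (one per run). Binding z-scores use the random background probes as reference.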

[2] = tested on: LXRa:RXRa (NR concentration 270 nM, RXRa partner concentration 90 nM)
Procedure, shortened: as §1

[3] = tested on: LXRa homodimer (NR concentration 270 nM)
Procedure, shortened: as §1

[4] = tested on: LXRb:RXRa (NR concentration 270 nM, RXRa partner concentration 90 nM)
Procedure, shortened: as §1

[5] = tested on: LXRb homodimer (NR concentration 270 nM)
Procedure, shortened: as §1

[6] = tested on: PPARa:RXRa (NR concentration 270 nM, RXRa partner concentration 90 nM)
Procedure, shortened: as §1

[7] = tested on: PPARg:RXRa (NR concentration 180 nM, RXRa partner concentration 90 nM)
Procedure, shortened: as §1

[8] = tested on: PPARg:RXRa 270nM:90nM, anti-RXR (NR concentration 270 nM, RXRa partner concentration 90 nM)
Procedure, shortened: as §1

[9] = tested on: PPARg:RXRa 30nM:10nM, anti-RXR (NR concentration 30 nM, RXRa partner concentration 10 nM)
Procedure, shortened: as §1

[10] = tested on: PPARg:RXRa 90nM:30nM, anti-RXR (NR concentration 90 nM, RXRa partner concentration 30 nM)
Procedure, shortened: as §1

[11] = tested on: PPARg:RXRa DBDmut IVT, anti-RXR (DBD mutation: RXRa K156A/R161A, NR concentration 270 nM, RXRa partner concentration 90 nM)
Procedure, shortened: as §1

[12] = tested on: PPARg:RXRa IVT, anti-PPARg (NR concentration 270 nM, RXRa partner concentration 90 nM)
Procedure, shortened: as §1

[13] = tested on: PPARg DBDmut:RXRa IVT, anti-PPARg (DBD mutation: PPARg1 K132A/R137A, NR concentration 270 nM, RXRa partner concentration 90 nM)
Procedure, shortened: as §1

[14] = tested on: PPARg DBDmut IVT, anti-PPARg (DBD mutation: PPARg1 K132A/R137A, NR concentration 270 nM)
Procedure, shortened: as §1

[15] = tested on: PPARg homodimer (NR concentration 180 nM)
Procedure, shortened: as §1

[16] = tested on: PXR:RXRa (NR concentration 270 nM, RXRa partner concentration 90 nM)
Procedure, shortened: as §1

[17] = tested on: PXR homodimer (NR concentration 270 nM)
Procedure, shortened: as §1

[18] = tested on: RARa:RXR (NR concentration 270 nM, RXRa partner concentration 90 nM)
Procedure, shortened: as §1

[19] = tested on: RARa homodimer (NR concentration 270 nM)
Procedure, shortened: as §1

[20] = tested on: RARb:RXRa (NR concentration 270 nM, RXRa partner concentration 90 nM)
Procedure, shortened: as §1

Row | Sequence | PBM binding z-score [1] | PBM binding z-score [2] | PBM binding z-score [3] | PBM binding z-score [4] | PBM binding z-score [5] | PBM binding z-score [6] | PBM binding z-score [7] | PBM binding z-score [8] | PBM binding z-score [9] | PBM binding z-score [10] | PBM binding z-score [11] | PBM binding z-score [12] | PBM binding z-score [13] | PBM binding z-score [14] | PBM binding z-score [15] | PBM binding z-score [16] | PBM binding z-score [17] | PBM binding z-score [18] | PBM binding z-score [19] | PBM binding z-score [20]
1 | ACTATTAGTTGAATTAGGGCAACCGATACGACGC | 0.466 | -0.0406 | 0.224 | -0.00259 | 0.376 | 1.19 | 1.47 | 1.12 | 0.71 | 1.04 | 2.66 | 3.69 | 1.92 | 1.76 | 1.34 | -0.0416 | 0.205 | 0.264 | 1.47 | 0.87
2 | ACAATTAGTTGACTTAGGGCAACCGATACGACGC | 0.279 | 0.33 | 0.565 | 0.0599 | 0.612 | 0.00256 | 1.03 | 0.396 | 0.353 | 0.139 | 0.0819 | 0.506 | 0.981 | 1.45 | 0.921 | -0.00518 | 0.761 | 0.318 | 0.646 | 0.888
3 | CCTTACGGGTCACAGACAGGTTATAGCATTTGGA | 5.55 | 4.19 | 0.611 | 3.84 | 0.0624 | 5.36 | 5.74 | 5.16 | 2.14 | 3.99 | 3.72 | 4.63 | 1.16 | 0.89 | 2.76 | 3.87 | 0.387 | 4.91 | 0.967 | 4.01
4 | GCTAGTTGGTCAGTAAAAGGTCACACTCCGGTCG | 3.15 | 4.29 | 4.97 | 3.76 | 0.637 | 4.19 | 2.49 | 4.24 | 1.86 | 3.7 | 1.66 | 2.87 | -0.175 | 0.207 | 3.12 | 4.77 | 0.877 | 5.45 | 1.9 | 4.3
5 | ACTATTAGTTGAGACGAGAGCAACCGATAGGTTG | -0.0812 | -0.233 | -0.161 | -0.216 | 0.14 | -0.533 | 0.493 | -0.133 | 0.37 | 0.081 | -0.112 | -0.0541 | 0.442 | 0.157 | 0.139 | -0.467 | -0.273 | -0.313 | 0.747 | -0.263
6 | TCTATTAGTTGAATGGCAACCGACGAGTCCGTTT | 1.04 | 1.04 | 0.119 | 1.01 | 0.477 | 0.96 | -0.00847 | 2.18 | 3.81 | 2.92 | 2.47 | 0.106 | 0.422 | 0.888 | 1.27 | 0.794 | 0.892 | 0.79 | 1.08 | 0.622
7 | AGAACGACGGCAATGAGTTGATAGCACGGGTGGC | -0.823 | -0.86 | -0.973 | -1.01 | -0.907 | -0.728 | 0.71 | -0.672 | -0.309 | -0.536 | -0.438 | -0.402 | -0.484 | -0.862 | -0.865 | -0.631 | -0.242 | -0.819 | -0.419 | -0.448
8 | CGAACTAGCTCATTGACAGGACAGTGAATAGTAA | -0.457 | -0.373 | 0.0523 | -0.29 | -0.335 | -0.257 | 0.0799 | -0.461 | -0.245 | -0.396 | -0.0116 | -0.052 | 0.48 | 0.24 | -0.35 | -0.133 | 0.129 | 0.164 | 0.183 | -0.386
9 | CCTAGTTAGTCAAGGTCACACACGCTATAGGTAC | 4.07 | 4.91 | 3.93 | 3.98 | 1.49 | 3.99 | 2.29 | 2.75 | 1.02 | 1.79 | 1.6 | 2.69 | 1.12 | 1.42 | 3.64 | 4.25 | 2.22 | 4.4 | 2.9 | 4.01
10 | GATACAGGGTCAGCTAGAGACCAGAGTATGGAAA | 4.21 | 2.28 | -0.37 | 2.36 | -0.416 | 4.54 | 3.4 | 3.33 | 0.781 | 2.29 | 1.1 | 2.34 | 0.401 | -0.539 | 1.14 | 1.89 | 0.00163 | 2.98 | 0.39 | 3.53
11 | ACTCGGAGGACATAGGTCAGAGCTACGCCAGTGA | 1.33 | 1.54 | 0.379 | 1.13 | -0.23 | 2.89 | 3.73 | 4.68 | 2.29 | 3.87 | 0.107 | 1.88 | -0.386 | 0.0927 | 0.895 | 1.15 | 0.0875 | 1.9 | 0.402 | 2.31
12 | GCAGACAGGGGAAACGCAGGTAACTCAGGGTGGC | -0.526 | -0.555 | -0.616 | -0.597 | -1.27 | -0.505 | 0.299 | -0.604 | -1.01 | -0.89 | -0.682 | -0.536 | 0.0572 | -0.175 | -1.42 | -0.626 | -0.571 | -0.366 | -1.03 | -0.337
13 | CCTTACGGGTGAAGGTTATAGCACGGGTGGTACG | 0.149 | 0.504 | -0.127 | 0.0957 | -0.349 | 1.61 | 1.09 | 1.51 | -0.0216 | 0.958 | 0.6 | 1.31 | -0.607 | -1.16 | 0.456 | 0.216 | -0.0716 | 0.732 | 0.409 | 1.31
14 | CGTCCAGGGTCAAGGTCAGTGAAAGAGACTCGAA | 7.27 | 4.72 | 0.165 | 4.58 | -0.131 | 6.04 | 6.91 | 6.41 | 3.27 | 5.71 | 1.82 | 4.14 | 0.455 | 0.241 | 3.01 | 4.77 | 0.845 | 5.13 | 1.53 | 5.23
